Rtt109 HAT inh = blocks Candida albicans Rtt109/Vps75 acetyltransferase activity. purified Rtt109/Vps75, ThioGlo CoA-SH fluorescence, 4 h. Q5AAJ8. inhibition, % at 34.9 µM. AID 540336. 330,000 tested, 0.16% active;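 active means inhibition of at least 50% in every replicate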
LANA-H2B inh = blocks KSHV LANA binding to histone H2A/H2B. Q9QR71. cell-free LANA-H2A/H2B peptide, fluorescence polarization. inhibition, % (no concentration beside the values). 320,000 tested, 0.6% active; in the data active means inhibition mostly above about 10%, no sharp cut-off; inactive means mostly below about 6.7%
rCAG RNA binder = r(CAG) repeat RNA binding | TO-PRO-1 dye displacement fluorescence | inhibition, % at 3 µM | 370,000 tested, 1.3% active;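 active means inhibition above the plate cutoff, the mean of all test compounds on that plate plus 3 SD, cut at about 35% in these data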;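 further: 0% = DMSO alone and 100% = 100 µM mitoxantrone as full dye displacement; higher means more dye released from RNA so lower well fluorescence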
ABHD5 PLIN5 PPI = inhibitors of human ABHD5-perilipin-5 interaction; Q00G26+Q8WTS1; Split G. princeps luciferase complementation, luminescence, 4 h; inhibition, % at 4 µM; 360,000 tested, 0.78% active; AID 602281;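 active means inhibition above the mean inhibition across every tested compound plus 3 SD, cut at about 22% in these data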;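 further: 0% = DMSO only wells and the 100% control is not disclosed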
Target sequence (Q00G26 whole entry, looked up): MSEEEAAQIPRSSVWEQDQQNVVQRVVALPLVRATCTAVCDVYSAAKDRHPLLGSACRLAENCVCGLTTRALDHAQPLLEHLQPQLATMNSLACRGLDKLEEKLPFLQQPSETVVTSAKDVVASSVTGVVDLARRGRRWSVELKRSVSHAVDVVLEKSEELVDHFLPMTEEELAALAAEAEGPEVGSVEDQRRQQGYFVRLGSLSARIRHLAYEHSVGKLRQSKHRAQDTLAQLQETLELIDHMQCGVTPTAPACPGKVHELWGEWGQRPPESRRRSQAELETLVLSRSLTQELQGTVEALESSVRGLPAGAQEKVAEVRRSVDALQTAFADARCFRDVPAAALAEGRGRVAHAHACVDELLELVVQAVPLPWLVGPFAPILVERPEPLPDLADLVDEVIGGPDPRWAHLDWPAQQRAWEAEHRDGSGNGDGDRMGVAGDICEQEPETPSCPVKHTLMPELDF
Target sequence (Q8WTS1 whole entry, looked up): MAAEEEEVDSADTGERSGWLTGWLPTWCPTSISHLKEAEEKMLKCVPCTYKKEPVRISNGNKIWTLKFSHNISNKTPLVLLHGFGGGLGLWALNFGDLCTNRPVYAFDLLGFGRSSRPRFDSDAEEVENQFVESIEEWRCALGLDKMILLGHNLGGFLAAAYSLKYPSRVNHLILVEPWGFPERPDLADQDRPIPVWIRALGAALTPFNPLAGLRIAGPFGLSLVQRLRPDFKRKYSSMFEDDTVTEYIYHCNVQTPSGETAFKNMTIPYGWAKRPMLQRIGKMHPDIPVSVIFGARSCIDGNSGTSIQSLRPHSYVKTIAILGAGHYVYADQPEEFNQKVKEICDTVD
PRMT1 FP inh = PRMT1 (human) inhibition, primary screen; recombinant PRMT1, activity-based probe fluorescence polarization; inhibition, % at 2.79 µM; AID 652257; Q99873; 370,000 tested, 1.3% active;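 active means inhibition above about 21% made by adding two undisclosed values, limit read from the data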
ALR H2O2 inh = inhibitors of human sulfhydryl oxidase ALR; 290,000 tested, 3.8% active; purified ALR, DTT oxidation, H2O2 HRP-luminol luminescence; AID 485317; P55789; inhibition, % (no concentration beside the values);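 active means mean replicate inhibition above about 79%, with every replicate also reaching it, limit read from the data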
ABHD5-PLIN5 conf = confirmation of human ABHD5-PLIN5 interaction inhibitors. shares compounds with ABHD5 PLIN5 PPI. inhibition, % at 4 µM. biochemical ABHD5-PLIN5 interaction, luminescence. AID 651612. 2,200 tested, 67% active; in the data active means inhibition above about 23%;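 further: 0% = DMSO vehicle wells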
HNF4 counter = counter-screen for ABHD5-PLIN5 inhibitors: HNF4 split-luciferase; shares compounds with ABHD5 PLIN5 PPI; HNF4 dimerization, luminescence, biochemical; inhibition, % at 4 µM; 2,200 tested, 77% active;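 active means mean inhibition across replicate wells exceeding the computed hit threshold, cut at about 13% in these data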;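 further: light from luciferase halves that rejoin when HNF4 fusion proteins dimerize; 0% = DMSO only wells and the 100% control is not given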
An asterisk follows results filed as active; ! = not active in a repeat. Compounds with a hit are over-represented: about 5.9% of the library has one in this group of screens.

How did O=C1C(=O)N(Cc2ccc(-c3ccccc3)cc2)c2ccc(OC(F)(F)F)cc21 do in these assays?
PRMT1 FP inh: 3

What do the screens show for `Cc1ccc(C)c(-n2sc3ccc(F)cc3c2=O)c1`?
Rtt109 HAT inh: 12; LANA-H2B inh: -4; rCAG RNA binder: -1; ABHD5 PLIN5 PPI: 100*; PRMT1 FP inh: 91*; ALR H2O2 inh: 20; ABHD5-PLIN5 conf: 76*; HNF4 counter: 114*

What do the screens show for `CCCCCn1c(=NC(=O)c2ccco2)c(C(=O)OCC)cc2c(=O)n3ccccc3nc21`?
Rtt109 HAT inh: 1; LANA-H2B inh: 20; rCAG RNA binder: 2; ABHD5 PLIN5 PPI: 56*!; PRMT1 FP inh: 2; ALR H2O2 inh: -2; ABHD5-PLIN5 conf: 18; HNF4 counter: 25*

Results for CCN1CCC(O)(/C=C/c2ccc(C(C)C)cc2)C(C(=O)/C=C/c2ccc(C(C)C)cc2)C1 (stereo not drawn) ?
Rtt109 HAT inh: -5; rCAG RNA binder: -1; ABHD5 PLIN5 PPI: 67*; PRMT1 FP inh: 24*; ABHD5-PLIN5 conf: 78*; HNF4 counter: 79*

Results for Cc1nn(CC(=O)Nc2ccccn2)c(C)c1[N+](=O)[O-] ?
Rtt109 HAT inh: -1; LANA-H2B inh: 3; rCAG RNA binder: 0; ABHD5 PLIN5 PPI: 73*; PRMT1 FP inh: 4; ALR H2O2 inh: -1; ABHD5-PLIN5 conf: 2; HNF4 counter: -4

Results for Cc1ccccc1Oc1nc2c(C)cccn2c(=O)c1/C=C(\C#N)C(=O)NC1CCS(=O)(=O)C1 (stereo not drawn) ?
Rtt109 HAT inh: 1; LANA-H2B inh: 0; rCAG RNA binder: -3; ABHD5 PLIN5 PPI: 46*; PRMT1 FP inh: 0; ALR H2O2 inh: 6; ABHD5-PLIN5 conf: 62*; HNF4 counter: 49*

How did COc1ccc(-c2ccc3[nH]c4c(c3c2)CCN2C(=O)[C@@H]([C@H](C)O)[C@@H](N(C)C(=O)Nc3ccc(F)cc3)C[C@@H]42)cc1 do in these assays?
rCAG RNA binder: 18; ABHD5 PLIN5 PPI: 7; PRMT1 FP inh: 8

What do the screens show for `Cc1ccccc1-c1nc(CS(=O)(=O)CC(=O)NC2CCCC2)c(C)o1`?
Rtt109 HAT inh: 6; LANA-H2B inh: -2; rCAG RNA binder: -7; ABHD5 PLIN5 PPI: -3; PRMT1 FP inh: -2; ALR H2O2 inh: -11

How did COC1OC(c2ccccc2)=C(c2cnc(N)nc2)c2ccc(F)cc21 (stereo not drawn) do in these assays?
rCAG RNA binder: 1; ABHD5 PLIN5 PPI: 2; PRMT1 FP inh: -3

How did Cc1ccc(NS(=O)(=O)c2ccc(N3CCN(c4ccc(O)cc4)CC3)c([N+](=O)[O-])c2)c(C)c1 do in these assays?
Rtt109 HAT inh: 8; LANA-H2B inh: 1; rCAG RNA binder: 17; ABHD5 PLIN5 PPI: 35*; PRMT1 FP inh: 16; ALR H2O2 inh: 4; ABHD5-PLIN5 conf: 12; HNF4 counter: 10

How did COc1ccccc1N(C)S(=O)(=O)c1ccc(C(=O)Nc2nc(C)c(C(C)=O)s2)cc1 do in these assays?
Rtt109 HAT inh: 1; rCAG RNA binder: 15; ABHD5 PLIN5 PPI: 7; PRMT1 FP inh: 2

What do the screens show for `COc1ccccc1CCn1cnc(-c2ccccc2)c1CC(C)C`?
rCAG RNA binder: -2; PRMT1 FP inh: 12

How did O=C(/C=C/C=C/c1ccccc1)c1ccco1 do in these assays?
Rtt109 HAT inh: 1; LANA-H2B inh: -4; rCAG RNA binder: 14; ABHD5 PLIN5 PPI: 21; PRMT1 FP inh: 16; ALR H2O2 inh: 26

Results for O=C(C#Cc1ccccc1)c1ccco1 ?
Rtt109 HAT inh: -7; LANA-H2B inh: -7; rCAG RNA binder: 4; ABHD5 PLIN5 PPI: 39*; PRMT1 FP inh: 17; ALR H2O2 inh: 21; ABHD5-PLIN5 conf: 54*; HNF4 counter: 107*

Results for Cc1ccc2c(CC(=O)N3CCN(S(=O)(=O)c4ccc5c(c4)OCCO5)CC3)coc2c1 ?
Rtt109 HAT inh: 18; LANA-H2B inh: -5; rCAG RNA binder: 2; ABHD5 PLIN5 PPI: 27*; PRMT1 FP inh: 0; ALR H2O2 inh: 6; ABHD5-PLIN5 conf: 57*

What do the screens show for `CC(=O)N=c1c(C#N)cc2c(=O)n3cccc(C)c3nc2n1Cc1ccco1`?
LANA-H2B inh: -3; rCAG RNA binder: 8; ABHD5 PLIN5 PPI: 49*; PRMT1 FP inh: 9; ALR H2O2 inh: 36; ABHD5-PLIN5 conf: 13; HNF4 counter: 14*

What do the screens show for `COC(=O)CCS(=O)(=O)c1nc(-c2ccccc2)cc(C(F)(F)F)n1`?
Rtt109 HAT inh: 68*; LANA-H2B inh: 2; ABHD5 PLIN5 PPI: 51*; ALR H2O2 inh: 98*; ABHD5-PLIN5 conf: 85*; HNF4 counter: 105*

Results for COc1ccc(-c2sc3cc(OC)ccc3c2-c2ccc(OCCN3CCCCC3)cc2)cc1 ?
rCAG RNA binder: 5; ABHD5 PLIN5 PPI: 25*; PRMT1 FP inh: -1; ABHD5-PLIN5 conf: 8; HNF4 counter: -2

What do the screens show for `COc1cccc(-c2sc3ccccc3c2-c2ccc(OCCN3CCCCC3)cc2)c1`?
Rtt109 HAT inh: 7; LANA-H2B inh: 6; ABHD5 PLIN5 PPI: 29*; ALR H2O2 inh: 7; ABHD5-PLIN5 conf: 9; HNF4 counter: -6

Results for COc1ccc(Cl)cc1N/C(N)=N/c1nc(CSc2ccc(C)cc2)cc(=O)[nH]1 ?
Rtt109 HAT inh: 0; LANA-H2B inh: -2; rCAG RNA binder: 0; ABHD5 PLIN5 PPI: 104*; PRMT1 FP inh: -2; ALR H2O2 inh: -4; ABHD5-PLIN5 conf: 3; HNF4 counter: 5

How did O=C(c1cc(-c2ccc(F)cc2)nc2ccccc12)N1CCC1 do in these assays?
Rtt109 HAT inh: -3; LANA-H2B inh: 7; rCAG RNA binder: 2; ABHD5 PLIN5 PPI: -6; PRMT1 FP inh: -6; ALR H2O2 inh: 6

What do the screens show for `CCOC(=O)C1CCCN(C(=O)C2COc3ccccc3O2)C1` (stereo not drawn)?
Rtt109 HAT inh: -10; rCAG RNA binder: -8; ABHD5 PLIN5 PPI: 1; PRMT1 FP inh: 9

What do the screens show for `O=C(CC1C(=O)NCCN1Cc1cccc(C(F)(F)F)c1)NC1CCOCC1` (stereo not drawn)?
Rtt109 HAT inh: -2; LANA-H2B inh: 9; rCAG RNA binder: 0; ABHD5 PLIN5 PPI: -5; PRMT1 FP inh: -2; ALR H2O2 inh: -14

How did O=C1NC(=O)C(c2ccc(Cl)cc2Cl)N1 (stereo not drawn) do in these assays?
Rtt109 HAT inh: -1; rCAG RNA binder: 1; ABHD5 PLIN5 PPI: 5; PRMT1 FP inh: -6

How did N#CCSc1nc2cc(C(=O)N3CCCC3)ccc2c(=O)n1Cc1ccccc1 do in these assays?
Rtt109 HAT inh: -6; LANA-H2B inh: -5; rCAG RNA binder: -9; ABHD5 PLIN5 PPI: 1; PRMT1 FP inh: -3; ALR H2O2 inh: 0

Screens as filed in PubChem.
